Results on nine molecules are retold here after PubChem BioAssay (NCI).

The panel holds about 83,000 compounds, 20% with a hit somewhere; the sample as a whole holds those more often.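 Percent growth is the endpoint: 0 to 100 indicates growth inhibition (40 means 60% inhibition), 0 means no net growth, and negative values indicate cell death.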 Unmarked numbers belong to inactive results. Calls of active or inactive are those of the source. How the source made its calls: active means growth percent below 10; inactive means the rest.

Among the test systems are SK-MEL-2 melanoma; SN12C renal; UO-31 renal; TK-10 renal; ACHN renal; CAKI-1 renal; A498 renal; CCRF-CEM leukemia; SR leukemia; RPMI-8226 leukemia; OVCAR-8 ovarian; OVCAR-5 ovarian; OVCAR-4 ovarian; SK-OV-3 ovarian; OVCAR-3 ovarian; HS 578T breast; EKVX NSCLC; MOLT-4 leukemia; IGROV1 ovarian; NCI/ADR-RES ovarian.
Experiment in all cases: NCI-60 one-dose screen, 48 h (100 = growth as untreated, 0 = no growth, -100 = all killed)
Holding throughout (details): 10 µM unless noted

Regarding `Cc1cc(Nc2ccc(C)c(Cl)c2)n2nc(C(F)(F)F)nc2n1`, the growth in the test with SK-MEL-2 melanoma is 60.8%; with SN12C renal, 22.1%; with UO-31 renal, -43.2% (active); in the test on TK-10 renal it was -32.3% (active); in the test on ACHN renal, -2.48% (active); in the test on CAKI-1 renal, -35.5% (active). For the same molecule, the growth in the test on A498 renal is 91.9%; with CCRF-CEM leukemia, 62%; in the test with SR leukemia, 60.6%; in the test with RPMI-8226 leukemia it was 51.6%; in the test on OVCAR-8 ovarian, 30.8%; with OVCAR-5 ovarian it was 55.4%. The growth with OVCAR-4 ovarian was -62.7% (active); in the test on SK-OV-3 ovarian, -50.5% (active); in the test with OVCAR-3 ovarian it was 15.2%; with HS 578T breast, 28.7%.
With `CCCCCCN(CCCCCC)C(=N)c1ccnc2ccccc12`, the growth in the test with EKVX NSCLC was 84.5%; with SN12C renal it was 71.9%; in the test on UO-31 renal it was 36.5%; in the test with TK-10 renal, 73.4%; with A498 renal, 37.2%; in the test with CCRF-CEM leukemia, -4.39% (active). The growth with MOLT-4 leukemia was 48.8%; in the test with SR leukemia, 35.4%; in the test on RPMI-8226 leukemia, 50.2%; in the test on OVCAR-8 ovarian, 71.7%; in the test with OVCAR-5 ovarian it was 77.4%; in the test on OVCAR-4 ovarian, 67.6%. In addition, the growth was 92.4% with SK-OV-3 ovarian, 65.9% in the test with IGROV1 ovarian, 69.3% in the test with OVCAR-3 ovarian and 65.1% in the test with NCI/ADR-RES ovarian.
With `CCN1CCN(c2nc(NCCCNc3ccnc4cc(Cl)ccc34)c3ccccc3n2)CC1`, the growth was -10.5% (active) in the test on SK-MEL-2 melanoma; 48.2% with SN12C renal; -5.29% (active) in the test on UO-31 renal; 5.28% (active) in the test on ACHN renal; 81% in the test with A498 renal; 12.2% in the test with CCRF-CEM leukemia. Besides, the growth with MOLT-4 leukemia is 13.6%; in the test with SR leukemia it was -33.3% (active); with RPMI-8226 leukemia, -10% (active); in the test with OVCAR-8 ovarian, 16.6%; in the test with OVCAR-5 ovarian, 55.1%; in the test with OVCAR-4 ovarian, 48%. The growth was 60% in the test on SK-OV-3 ovarian; 59.3% in the test with IGROV1 ovarian; 54% in the test on OVCAR-3 ovarian; 78.8% in the test with HS 578T breast; 92.6% with NCI/ADR-RES ovarian.
Consider `Nc1n[nH]c2ccc([C@@H]3Nc4cc5c(cc4[C@H]4C6CCC(C6)[C@@H]34)C(=O)NC5)cc12` (stereo not given in full), for which the growth is 48.8% in the test with SK-MEL-2 melanoma; 38.4% in the test with SN12C renal; 54.9% in the test on UO-31 renal; 89.3% with TK-10 renal; 34.4% with ACHN renal; 40.5% in the test on CAKI-1 renal. The growth with CCRF-CEM leukemia was 10.5%; with MOLT-4 leukemia, 14.7%; in the test with SR leukemia, 8.36% (active); in the test on RPMI-8226 leukemia, 34.6%; with OVCAR-8 ovarian, 21.5%; in the test with OVCAR-5 ovarian, 33.1%. For the same molecule, the growth with OVCAR-4 ovarian is 30.7%; with SK-OV-3 ovarian, 42.1%; with IGROV1 ovarian it was 12.6%; in the test on OVCAR-3 ovarian, -3.29% (active); in the test with HS 578T breast it was 24.5%; with NCI/ADR-RES ovarian, 69%.
For `CCOC(=O)c1c(C(=O)OCC)c2cc(-c3ccn4c(C(=O)c5ccccc5)c(C(=O)OCC)c(C(=O)OCC)c4c3)ccn2c1C(=O)c1ccccc1`, the growth with SK-MEL-2 melanoma was 89.8%; in the test on SN12C renal, 93.6%; with UO-31 renal it was 66.6%; in the test with TK-10 renal it was 112%; in the test with ACHN renal, 96.3%; with A498 renal, 86.8%. For the same molecule, the growth is 72.9% in the test on CCRF-CEM leukemia; 68.1% with MOLT-4 leukemia; 90.4% in the test on SR leukemia; 50.6% in the test with RPMI-8226 leukemia; 71.8% with OVCAR-8 ovarian; 130% in the test with OVCAR-5 ovarian. In addition, the growth in the test on OVCAR-4 ovarian is 89.2%; in the test on SK-OV-3 ovarian, 109%; in the test on IGROV1 ovarian it was 82.3%; with OVCAR-3 ovarian, 95%; in the test on HS 578T breast it was 80.7%; in the test on NCI/ADR-RES ovarian, 89.5%.
In the case of `CC(=O)Oc1ccc(Cl)cc1CN(C(C)=O)C1CCCCC1`, the growth in the test with SK-MEL-2 melanoma is 112%; in the test on SN12C renal it was 97.3%; in the test on UO-31 renal, 90.5%; in the test with TK-10 renal, 110%; in the test on ACHN renal, 102%; in the test on CCRF-CEM leukemia it was 87.9%. Also, the growth in the test on MOLT-4 leukemia was 85.9%; in the test on SR leukemia, 92.9%; with RPMI-8226 leukemia, 84%; in the test on OVCAR-8 ovarian it was 97.1%; with OVCAR-4 ovarian it was 119%; in the test with SK-OV-3 ovarian it was 99.7%. Also, the growth was 98.2% in the test on IGROV1 ovarian, 114% in the test on OVCAR-3 ovarian, 104% in the test with HS 578T breast and 110% with NCI/ADR-RES ovarian.
Turning to `CCN(CC)c1ccc(-c2cc(-c3cc(OC)c(OC)c(OC)c3)nc(N3CCOCC3)c2C#N)cc1`, the growth with EKVX NSCLC is 36.3%; in the test on SN12C renal it was 36.4%; in the test with UO-31 renal, 5.65% (active); with ACHN renal it was 19.5%; with CAKI-1 renal it was 1.28% (active); in the test on A498 renal, 34.5%. The growth in the test on SR leukemia was -8.39% (active); in the test with RPMI-8226 leukemia it was -33.1% (active); in the test with OVCAR-8 ovarian it was -28.4% (active); in the test on OVCAR-5 ovarian, 5.94% (active); in the test on OVCAR-4 ovarian it was 38.2%; with SK-OV-3 ovarian it was 51.8%. In addition, the growth in the test on OVCAR-3 ovarian is 32.8%; in the test with HS 578T breast, 55.8%; with NCI/ADR-RES ovarian it was 27.6%.
`COc1ccccc1Nc1nc(-c2cc3cccc(C(F)(F)F)c3oc2=O)cs1`: the growth in the test on SK-MEL-2 melanoma was 26.8%; in the test on UO-31 renal, 52%; in the test on TK-10 renal it was 67.9%; in the test on ACHN renal it was 24.6%; in the test on CAKI-1 renal it was 9.18% (active); in the test with A498 renal, -9.67% (active). In addition, the growth with CCRF-CEM leukemia was 7.96% (active); in the test on MOLT-4 leukemia it was 14.9%; in the test with SR leukemia it was 10.2%; in the test with RPMI-8226 leukemia, 16.8%; in the test with OVCAR-8 ovarian it was 9.28% (active); with OVCAR-5 ovarian it was 67%. The growth in the test with OVCAR-4 ovarian is 37.1%; with SK-OV-3 ovarian, 31.3%; in the test with OVCAR-3 ovarian it was -21.7% (active); in the test with HS 578T breast it was 31.4%; in the test on NCI/ADR-RES ovarian it was 15%.
Turning to `OCCNc1nccc(N2CCN(c3ccnc4cc(Cl)ccc34)CC2)n1`, the growth in the test with SK-MEL-2 melanoma was 84.1%; in the test on SN12C renal it was 84.5%; with UO-31 renal it was 47.7%; in the test on ACHN renal, 92.5%; in the test with CAKI-1 renal, 77%; in the test on A498 renal it was 15.5%. Moreover, the growth in the test on CCRF-CEM leukemia was 66.5%; in the test on MOLT-4 leukemia it was 52.4%; with SR leukemia it was 17.4%; with RPMI-8226 leukemia it was 89.3%; in the test with OVCAR-8 ovarian, 94.6%; in the test with OVCAR-5 ovarian, 102%. Moreover, the growth is 77.5% in the test on OVCAR-4 ovarian; 85.2% in the test on SK-OV-3 ovarian; 55.7% in the test with IGROV1 ovarian; 81.1% in the test on OVCAR-3 ovarian; 92.1% in the test on HS 578T breast.
